Drawing on article PMC11574364, this text covers binding signal for six sequences.

Holding throughout (assay): protein domain microarray probed with biotinylated miRNA; Domain array: 20 mM Tris-HCl pH 7.4, 200 mM KCl, 0.2 mM EDTA, 0.05% NP40, 2 ug/ul heparin, overnight 4 C. ORF array: PBS pH 7.0 with RNase inhibitor, 100 ng RNA; high values mean tight binding
Settings in all cases: ssRNA

Assay [1] deals with T1, DAZL (Homo sapiens, UniProt Q92904).
T1 sequence: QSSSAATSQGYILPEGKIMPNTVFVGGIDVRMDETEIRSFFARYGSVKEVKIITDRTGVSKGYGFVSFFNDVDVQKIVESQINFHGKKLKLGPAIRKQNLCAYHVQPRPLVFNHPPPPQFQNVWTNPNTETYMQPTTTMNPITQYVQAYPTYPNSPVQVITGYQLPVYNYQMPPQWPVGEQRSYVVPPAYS

Assay [2] has as its target T2, NOL8 (Homo sapiens, UniProt Q76FK4).
T2 sequence: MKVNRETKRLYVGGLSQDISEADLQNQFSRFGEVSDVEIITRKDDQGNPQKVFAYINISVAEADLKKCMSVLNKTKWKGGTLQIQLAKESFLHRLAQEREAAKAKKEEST

Assay [3] deals with T3, hnRNP-A0 (Homo sapiens, UniProt Q13151).
T3 sequence: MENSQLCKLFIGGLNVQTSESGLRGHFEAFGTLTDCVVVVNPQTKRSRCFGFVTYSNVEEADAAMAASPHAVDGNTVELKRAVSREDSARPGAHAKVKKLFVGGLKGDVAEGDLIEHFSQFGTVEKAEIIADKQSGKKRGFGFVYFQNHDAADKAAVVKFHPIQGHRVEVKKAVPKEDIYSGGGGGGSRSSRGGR

For assay [4], the target named is T4, NeuN (Homo sapiens, UniProt A6NFN3).
T4 sequence: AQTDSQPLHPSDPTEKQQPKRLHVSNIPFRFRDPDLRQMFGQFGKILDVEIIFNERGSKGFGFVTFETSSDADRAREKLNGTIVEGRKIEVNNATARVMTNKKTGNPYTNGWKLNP

Assay [5] concerns the target T5, hnRNP-2H9 (Homo sapiens, UniProt P31942).
T5 sequence: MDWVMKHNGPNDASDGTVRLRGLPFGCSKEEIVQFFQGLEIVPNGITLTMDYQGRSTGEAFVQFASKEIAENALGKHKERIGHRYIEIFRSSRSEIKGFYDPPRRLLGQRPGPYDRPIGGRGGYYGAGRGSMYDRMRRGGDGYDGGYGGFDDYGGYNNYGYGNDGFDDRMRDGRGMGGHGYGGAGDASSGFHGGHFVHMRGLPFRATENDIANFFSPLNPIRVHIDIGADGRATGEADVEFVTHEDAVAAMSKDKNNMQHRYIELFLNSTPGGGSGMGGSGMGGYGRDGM

Assay [6] deals with T6, CPEB4 (Homo sapiens, UniProt Q17RY0).
T6 sequence: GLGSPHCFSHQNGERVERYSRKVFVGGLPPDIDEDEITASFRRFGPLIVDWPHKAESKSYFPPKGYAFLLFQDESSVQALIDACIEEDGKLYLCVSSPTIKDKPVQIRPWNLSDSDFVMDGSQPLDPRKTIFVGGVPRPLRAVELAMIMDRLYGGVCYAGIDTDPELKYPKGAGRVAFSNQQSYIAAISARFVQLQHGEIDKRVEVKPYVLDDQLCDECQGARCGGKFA

In assay [7] the target is CELF5(3) (Homo sapiens, UniProt Q8N6W0).
Assay [8] concerns the target CPEB1 (Homo sapiens, UniProt Q9BZB8).
Assay [9] deals with T7, MYEF2(3) (Homo sapiens, UniProt Q9P2K5).
T7 sequence: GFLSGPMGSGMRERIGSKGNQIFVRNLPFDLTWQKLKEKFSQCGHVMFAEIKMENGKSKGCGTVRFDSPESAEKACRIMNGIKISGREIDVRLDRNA

The target of assay [10] is T8, CstF-64T (Homo sapiens, UniProt Q9H0L4).
T8 sequence: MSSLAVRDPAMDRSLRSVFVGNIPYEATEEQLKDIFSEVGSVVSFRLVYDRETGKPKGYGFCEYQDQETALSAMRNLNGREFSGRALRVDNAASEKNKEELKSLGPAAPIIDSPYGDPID

CPEB1, sequence (Q9BZB8 290-531): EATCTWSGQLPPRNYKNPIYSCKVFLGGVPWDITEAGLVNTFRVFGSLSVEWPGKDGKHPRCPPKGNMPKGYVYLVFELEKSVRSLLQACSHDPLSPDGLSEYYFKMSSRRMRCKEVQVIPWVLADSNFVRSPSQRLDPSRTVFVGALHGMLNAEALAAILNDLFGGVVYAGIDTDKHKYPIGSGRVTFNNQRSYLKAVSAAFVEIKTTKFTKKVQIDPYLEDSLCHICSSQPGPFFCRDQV
CELF5(3), sequence (Q8N6W0 376-485): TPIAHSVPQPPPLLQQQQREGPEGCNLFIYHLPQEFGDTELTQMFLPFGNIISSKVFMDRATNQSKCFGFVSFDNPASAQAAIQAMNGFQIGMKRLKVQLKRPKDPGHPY

For UGAGGUAGUAGGUUGUAUAGUU, the binding signal in assay [1] was determined as 94.2 ± 11 fluorescence intensity; in assay [2], 20.3 ± 2.97 fluorescence intensity; in assay [3] it was 1310 ± 111 fluorescence intensity; in assay [4] it was 866 ± 44.2 fluorescence intensity; in [5], 151 ± 11.1 fluorescence intensity; in assay [6], 82.4 ± 7.2 fluorescence intensity. Besides, the binding signal was 450 ± 137 fluorescence intensity in assay [7], 110 ± 9.17 fluorescence intensity in assay [8], 190.1 ± 1.74 fluorescence intensity in assay [9] and 387 ± 8.85 fluorescence intensity in assay [10].
In the case of UAGCUUAUCAGACUGAUGUUGA, the binding signal in assay [1] was 238 ± 9.04 fluorescence intensity; in assay [3], 153 ± 38.7 fluorescence intensity; in assay [4], 1430 ± 113 fluorescence intensity; in assay [6], 52.4 ± 15.6 fluorescence intensity; in assay [7], 118 ± 40.8 fluorescence intensity; in assay [8], 37.9 ± 2.09 fluorescence intensity. In addition, the binding signal in assay [9] is 39.3 ± 2.37 fluorescence intensity; in assay [10], 109 ± 3.13 fluorescence intensity.
Turning to UGAGGUAGUAGGUUGUAUGGUU, the binding signal is 303 ± 13.1 fluorescence intensity in assay [1]; 49 ± 3.09 fluorescence intensity in [2]; 2280 ± 31.4 fluorescence intensity in assay [3]; 2130 ± 66 fluorescence intensity in assay [4]; 368 ± 23.9 fluorescence intensity in assay [5]; 148 ± 21.1 fluorescence intensity in assay [6]. For the same sequence, the binding signal in assay [7] worked out at 1000 ± 43 fluorescence intensity; in assay [8], 312 ± 54.2 fluorescence intensity; in assay [9] it was 560 ± 17.7 fluorescence intensity; in assay [10], 853 ± 47 fluorescence intensity.
As to UGAGGUAGUAGGUUGUGUGGUU, the binding signal in assay [1] amounted to 433 ± 5.39 fluorescence intensity; in assay [2], 66.3 ± 9.47 fluorescence intensity; in assay [3], 2115 ± 15 fluorescence intensity; in assay [4], 1967 ± 2.72 fluorescence intensity; in assay [5], 443 ± 62 fluorescence intensity; in assay [6], 290 ± 49.8 fluorescence intensity. The binding signal in [7] worked out at 1040 ± 35.6 fluorescence intensity; in [8], 462.1 ± 2.31 fluorescence intensity; in assay [9], 635 ± 16.7 fluorescence intensity; in assay [10], 1870 ± 24.6 fluorescence intensity.
As to CAGUGCAAUGAUGAAAGGGCAU, the binding signal in assay [1] was 42.2 ± 30.1 fluorescence intensity; in assay [2], 34.8 ± 9.25 fluorescence intensity; in assay [3], 990 ± 34.9 fluorescence intensity; in assay [4], 2230 ± 258 fluorescence intensity; in assay [5], 533 ± 18.5 fluorescence intensity; in assay [6] it was 55.3 ± 15.5 fluorescence intensity. The binding signal stood at 378 ± 41 fluorescence intensity in assay [7], 186 ± 8.15 fluorescence intensity in [8], 261.9 ± 2.02 fluorescence intensity in assay [9] and 418 ± 14.4 fluorescence intensity in assay [10].
On to AGAGGUAGUAGGUUGCAUAGUU, for which the binding signal was found to be 362 ± 63.4 fluorescence intensity in assay [1]; 33.7 ± 0.233 fluorescence intensity in [2]; 3219 ± 6.02 fluorescence intensity in [3]; 2786.2 ± 1.57 fluorescence intensity in assay [4]; 466 ± 9.64 fluorescence intensity in assay [5]; 130 ± 29.4 fluorescence intensity in [6]. Further, the binding signal is 1050 ± 99.1 fluorescence intensity in assay [7], 377 ± 32.4 fluorescence intensity in assay [8], 578 ± 21.2 fluorescence intensity in [9] and 1930 ± 88 fluorescence intensity in assay [10].
